Here are results for 33 molecules from PubChem BioAssay (NCI).

SMILES strings stand for the structures. Compounds without any hit were thinned out: in the full panel of roughly 83,000, 20% have a hit.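 Single-concentration screen, 48 h exposure, 96-well plates. Endpoint: percent growth. Below 10 = active.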 Values without a mark were called inactive. Calls of active or inactive are those of the source.

The first experiment has as its system PC-3 prostate. The experiment is described as follows: NCI-60 one-dose screen, 48 h (100 = growth as untreated, 0 = no growth, -100 = all killed). As to conditions: 10 µM unless noted.
As for `CCN(CC)c1ccc(/C=C/C=C2\NC(=O)NC2=O)cc1`, the growth is 18.9%.

Turning to `Cn1cc(-c2noc(C(=O)c3cn(C)c4ncc(Br)cc34)n2)c2ccccc21`, the growth was 92.3%.

On to `CCOc1ccc(/C=C(\C#N)c2cc3ccccc3[nH]2)cc1`, for which the growth was 68.2%.

Another experiment concerns SK-MEL-5 melanoma. Described as above. As to conditions: 10 µM unless noted.
On to `CCOC(=O)c1cnc2ccc(Br)cc2c1Nc1cccc(S(N)(=O)=O)c1`, for which the growth was 89.1%.

As for `CCCCC(CCCCCC(CCCC)C1NC(C)Cc2cc(OC)c(OC)cc21)C1NC(C)Cc2cc(OC)c(OC)cc21` (centres undefined), the growth is -96.1% (active).

For `O=C(N=c1n(-c2ccccc2)nc2n1CCN2C1=NCCN1C(=O)c1ccc(Cl)cc1)c1ccc(Cl)cc1`, the growth was 70.9%.

For the molecule `O=C(OCc1ccc2c(Cl)cc(Cl)c(O)c2n1)N1CCN(C(=O)c2cc3cc(F)ccc3[nH]2)CC1`, the growth was -33% (active).

For `CC1=C/C(=C(\c2cc(C)c(O)c(C(=O)O)c2)c2c(Cl)cccc2Cl)C=C(C(=O)O)C1=O`, the growth is 100%.

In the case of `COc1ccc(C(=O)CCC(=O)O)cc1`, the growth was 99.8%.

On to `COc1cc(NCc2ccccc2O)c2ncccc2c1`, for which the growth was 101%.

On to `O=C(Oc1ccc(Cl)cc1[N+](=O)[O-])Oc1ccc(Cl)cc1[N+](=O)[O-]`, for which the growth is 120%.

As to `COc1ccc(-c2cc(-c3ccc(OC)c(OC)c3)nc(SCCCCCC(=O)NO)n2)cc1`, the growth was 31.9%.

Turning to `O=C(NCCCNC(=O)OCc1ccc2cccc(O)c2n1)OCc1ccc2cccc(O)c2n1`, the growth is 61.5%.

Turning to `Nc1cccc2c1C(=O)c1cccc(NC(=O)c3ccccc3)c1C2=O`, the growth is 12.3%.

On to `Cc1cc(NN=C(c2ccc(O)cc2)c2ccc(O)cc2)c([N+](=O)[O-])cc1[N+](=O)[O-]`, for which the growth is 46%.

Regarding `CC1(C(=O)O)CCC(N)(C(=O)O)C1(C)C` (centres undefined), the growth is 107%.

Turning to `O=C(Nc1cccc(F)c1)c1cc(=O)[nH]c2cc(Br)ccc12`, the growth is 32%.

Turning to `N#Cc1c(Cl)nc(SCC2CO2)nc1-c1ccccc1` (centres undefined), the growth is 107%.

Consider `CC1Cc2c(Cl)ncnc2N(C)c2ccc(Cl)cc21` (centres undefined), for which the growth is -86.9% (active).

On to `CCCc1cc2cc(-n3nc(C)c4c3CC(C)(C)CC4=O)cc(NC3CCSCC3)c2c(=O)[nH]1`, for which the growth was 70.4%.

Consider `O=C(O)c1cn(C2CC2)c2cc(N3CCN(Cc4cc(Cl)ccc4O)CC3)c(F)cc2c1=O`, for which the growth was 58.8%.

As for `COc1ccc2nc3cc(Cl)ccc3c(Nc3ccc(O)c(CN4CCCC4)c3)c2c1`, the growth is 41.1%.

Turning to `COc1ccc(C(=O)c2nccc3cc(OC)c(OC)cc23)cc1OC`, the growth was 99.6%.

For the molecule `CC1Cc2c(Cl)ncnc2N(C)c2ccc(O)cc21` (centres undefined), the growth was -78.9% (active).

With `COc1ccc(-c2cc(-c3ccccc3)nc(NCCNc3ccnc4cc(Cl)ccc34)n2)cc1`, the growth is -97.6% (active).

On to `O=C1/C(=C/c2ccc(OCc3ccccc3)cc2)Oc2cc(OCCN3CCCCC3)ccc21`, for which the growth was 61.6%.

For `c1ccc2c(c1)CN(CCCN1CCOCC1)C2`, the growth is 99.1%.

For `Clc1ccccc1/C=N\Nc1ccccn1`, the growth was 89.2%.

As to `CN(C)CCCNc1nc(-c2cccc(C(Cl)(Cl)Cl)c2)nc(C(Cl)(Cl)Cl)n1`, the growth is 103%.

As to `CC1(C)CC[C@]2(C(N)=O)CC[C@]3(C)C(=CC[C@@H]4[C@@]5(C)C/C(=C/c6ccncc6)C(=O)C(C)(C)[C@@H]5CC[C@]43C)[C@@H]2C1`, the growth is -71.1% [100 µM] (active).

Turning to `CCOc1ccc(/C=C(\C#N)c2cc3ccccc3[nH]2)cc1`, the growth was 72.2%.

As to `c1coc2occoc=2o1`, the growth is 97.2%.

For `COc1cc2c(c(OC)c1)C1c3cc(OC)ccc3NC(=O)N1CC2` (centres undefined), the growth was 82.2%.

As to `CCC(C)[C@H](NC(=O)NC(=O)NC(=O)CI)C(=O)OC` (some centres undefined), the growth is 91.5%.
